Assay results taken from the supplement of paper PMC13380429.

Tested on: Vero E6 infected with SARS-CoV-2
Assay: inhibition of SARS-CoV-2 cytopathic effect; higher = more antiviral protection, active = above 15
Conditions: 48 h

Measured: inhibition of SARS-CoV-2 cytopathic effect

O=C(Oc1ccc([N+](=O)[O-])cc1)N1CCN(Cc2cccc(Oc3ccccc3)c2)CC1
inactive: 1 nM -1.56% | 8.33 nM -2.22% | 100 nM -1.22% | 833.33 nM -1.53% | 10000 nM 1.51%

COC1CCN(c2cccc(-c3cc(NC(C)=O)nc(-n4nc(C)cc4C)n3)n2)CC1
inactive: 1 nM 0.48% | 8.33 nM 2.72% | 100 nM 2.53% | 833.33 nM 1.74% | 10000 nM -0.2%

C=CC[C@]1(O)CC[C@H]2[C@@H]3CCC4=CCCC[C@@H]4[C@H]3CC[C@@]21C [allylestrenol]
inactive: 1 nM -1.01% | 8.33 nM -2.16% | 100 nM 1.52% | 833.33 nM 1.07% | 10000 nM 1.75%

CO/N=C(\C(=O)N[C@@H]1C(=O)N2C(C(=O)[O-])=C(C[N+]3(C)CCCC3)CS[C@H]12)c1csc(N)n1 [cefepime]
inactive: 1 nM 0.86% | 8.33 nM 1.89% | 100 nM 2.66% | 833.33 nM 3.19% | 10000 nM 1.42%

COc1cc(/C=C/C(=O)N2CCN(CC(=O)N3CCCC3)CC2)cc(OC)c1OC [cinepazide]
inactive: 1 nM 5.93% | 8.33 nM 5.29% | 100 nM 8.11% | 833.33 nM -1.14% | 10000 nM 0.17%

CN(C)CCC(c1ccccc1)c1ccccn1 (stereo not given) [pheniramine]
inactive: 1 nM -0.78% | 8.33 nM 3.08% | 100 nM 0.29% | 833.33 nM 2.25% | 10000 nM -0.28%

O=c1c(O)c(-c2ccc(O)c(O)c2)oc2cc(O)ccc12 [fisetin]
inactive: 1 nM 0.55% | 8.33 nM -1.12% | 100 nM 0.7% | 833.33 nM -0.95% | 10000 nM -1.68%

C=CCN1CC[C@]23CCCC[C@H]2[C@H]1Cc1ccc(O)cc13 [levallorphan]
inactive: 1 nM -1.28% | 8.33 nM 0.72% | 100 nM -1.34% | 833.33 nM -1.26% | 10000 nM -3.54%

CC(NCCC(c1ccccc1)c1ccccc1)c1ccccc1 (stereo not given) [fendiline]
inactive: 1 nM 0.75% | 8.33 nM 2.18% | 100 nM -0.68% | 833.33 nM -4.72% | 10000 nM 11.9%

CCOC(=O)C1=C(C)NC(C)=C(C(=O)OC)[C@@H]1c1cccc([N+](=O)[O-])c1 (racemic) [nitrendipine]
inactive: 1 nM 1.59% | 8.33 nM 0.33% | 100 nM -3.74% | 833.33 nM -0.45% | 10000 nM 4.26%

Clc1ccc(CSC(Cn2ccnc2)c2ccc(Cl)cc2Cl)cc1 (stereo not given) [sulconazole]
inactive: 1 nM -1.13% | 8.33 nM 2.09% | 100 nM 0.76% | 833.33 nM -1.38% | 10000 nM -0.46%

Cn1cc(-c2cnn3c(N)c(Br)c([C@@H]4CCCNC4)nc23)cn1
inactive: 1 nM 0.61% | 8.33 nM 0.92% | 100 nM 2.32% | 833.33 nM 2.1% | 10000 nM 0.48%

Cc1cccc(C)c1NC(=O)C[N+](C)(C)C
inactive: 1 nM -1.32% | 8.33 nM 0.36% | 100 nM 0.02% | 833.33 nM -0.1% | 10000 nM 0.5%

Cn1cnc(N)c2ncnc1-2 [3-methyladenine]
inactive: 1 nM -3.13% | 8.33 nM -1.71% | 100 nM -2.68% | 833.33 nM -0.52% | 10000 nM -1.76%

N=C(N)NC(=N)NCCc1ccccc1 [phenformin]
inactive: 1 nM -3.22% | 8.33 nM 0.38% | 100 nM -2.7% | 833.33 nM -2.58% | 10000 nM -5.63%

OC[C@H]1O[C@@H](Oc2cc(O)cc(/C=C/c3ccc(O)cc3)c2)[C@H](O)[C@@H](O)[C@@H]1O [polydatin]
inactive: 1 nM -1.01% | 8.33 nM -1.06% | 100 nM 1.77% | 833.33 nM 9.49% | 10000 nM 2.31%

C/C=C1\NC(=O)[C@H]2CSSCC/C=C/[C@H](CC(=O)N[C@H](C(C)C)C(=O)N2)OC(=O)[C@H](C(C)C)NC1=O [romidepsin]
inactive: 1 nM -1.04% | 8.33 nM 0.79% | 100 nM -0.75% | 833.33 nM -16.6% | 10000 nM -18%

COc1ccc(S(=O)(=O)Nc2cc(Cl)cc(Cl)c2OC)cc1N1CCNCC1
inactive: 1 nM -1.83% | 8.33 nM 1.03% | 100 nM 1.96% | 833.33 nM 5.17% | 10000 nM -2.32%

CCOCc1cc(OC)c(-c2ccc(C[C@H](NC(=O)c3c(F)cccc3F)C(=O)O)cc2)c(OC)c1 [firategrast]
inactive: 1 nM 2.19% | 8.33 nM -0.43% | 100 nM 0.01% | 833.33 nM -0.69% | 10000 nM -2.41%

COc1ccc(CCN)cc1OC [homoveratrylamine]
inactive: 1 nM 0.49% | 8.33 nM 7.09% | 100 nM 12.7% | 833.33 nM 5.43% | 10000 nM 11.1%
